Screens as filed in PubChem BioAssay.
This is a sample that favours compounds with a hit; in the whole collection about 11% have one here.
USP28 block – inhibitors of human USP28 deubiquitinase. Ubiquitin carboxyl-terminal hydrolase 28 (Homo sapiens), Q96RU2. purified USP28, Ub-rhodamine cleavage fluorescence, 30 min. inhibition, % at 25 µM. 47,000 tested, 3% active. AID 1645857, 2021
USP30 block – inhibitors of human USP30 deubiquitinase; Ubiquitin carboxyl-terminal hydrolase 30 (Homo sapiens), Q70CQ3; 47,000 tested, 5.3% active; inhibition, % at 25 µM; AID 1645860, 2021; purified USP30, Ub-rhodamine cleavage fluorescence
USP17 block – inhibitors of human USP17 deubiquitinase; Ubiquitin carboxyl-terminal hydrolase 17-like protein 5 (Homo sapiens), A8MUK1; purified USP17, Ub-rhodamine cleavage fluorescence, 3 h; inhibition, % at 50 µM; 47,000 tested, 6.5% active; AID 1645855, 2021
OTUD3 inh – inhibitors of human OTUD3 deubiquitinase | OTU domain-containing protein 3 (Homo sapiens), Q5T2D3 | purified OTUD3, Ub-rhodamine fluorescence, 2 h | inhibition, % at 25 µM | 47,000 tested, 0.7% active | AID 1645858, 2021
An asterisk follows results filed as active; nt = no result given. No stated cut-off is given here; in the data, active means inhibition above about 30%; inactive means the rest.

SMILES | USP28 block | USP30 block | USP17 block | OTUD3 inh
CC1=C[C@@H]2/C=C(\C)CC[C@H](O)[C@@H](O)/C=C/C(=O)[C@]23C(=O)N[C@@H](CC(C)C)[C@@H]3[C@@H]1C | -7 | -69 | -14 | -16
COc1cc2c(cc1OC)[C@@H]1C(=O)c3ccc(O)c(CC=C(C)C)c3O[C@@H]1CO2 | 2 | 5 | 6 | -6
COC1CCCCC1NCCc1c[nH]c2ccccc12 (centres undefined) | -11 | -3 | -32 | -9
CC(C)=CCOC(C)(C)[C@H]1OC2CC[C@@]3(C)C(CCC4Cc5c([nH]c6ccccc56)[C@@]43C)C23OC3[C@@H]1O (some centres undefined) | 88* | 84* | 87* | 61*
Cc1cccc(C)c1-n1nnnc1C1(N)CCC(C)CC1 (centres undefined) | 13 | 33* | 21 | 12
CC[C@@]1(O)C[C@H](OC2CC(N(C)C)C(OC3CC(O)C(OC4CCC(=O)C(C)O4)C(C)O3)C(C)O2)c2c(cc3c(c2O)C(=O)c2c(O)ccc(O)c2C3=O)[C@H]1C(=O)OC (some centres undefined) | 13 | -13 | 71* | 11
Cc1nn(C2CCCC2)c2c1C(c1ccc3c(c1)OCO3)SCC(=O)N2 (centres undefined) | 9 | 30* | -12 | 2
Cc1ccccc1COc1ccc(C2SCC(=O)Nc3n[nH]c(C)c32)cc1 (centres undefined) | 22 | 41* | 36* | 13
